Source: PubChem BioAssay (NCI)
This is part of a sample that, as a whole, favours compounds with a hit. Of some 83,000 tested, about 20% had one in any assay.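 A percent growth of 40 corresponds to 60% growth inhibition; 0 means no net growth; -100 means all cells died. Active threshold: below 10.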 A number with no mark means an inactive call. The source made the active and inactive calls.

How the values were obtained:
Assay in all cases: NCI-60 one-dose screen, 48 h (100 = growth as untreated, 0 = no growth, -100 = all killed)
Conditions in all cases: 10 µM unless noted
SK-MEL-2 melanoma = tested on: SK-MEL-2 melanoma
EKVX NSCLC = tested on: EKVX NSCLC
SN12C renal = tested on: SN12C renal
UO-31 renal = tested on: UO-31 renal
TK-10 renal = tested on: TK-10 renal
ACHN renal = tested on: ACHN renal
CAKI-1 renal = tested on: CAKI-1 renal
CCRF-CEM leukemia = tested on: CCRF-CEM leukemia
MOLT-4 leukemia = tested on: MOLT-4 leukemia
A498 renal = tested on: A498 renal

SMILES | growth (SK-MEL-2 melanoma) | growth (EKVX NSCLC) | growth (SN12C renal) | growth (UO-31 renal) | growth (TK-10 renal) | growth (ACHN renal) | growth (CAKI-1 renal) | growth (CCRF-CEM leukemia) | growth (MOLT-4 leukemia) | growth (A498 renal) [%]
CCN1C(=O)/C(=C/C(=O)OC)S/C1=N\NC(=O)c1cc2ccc1/C=C\c1ccc(cc1)/C=C\2 | 94.2% | 93.6% | 95% | 79% | 93.5% | 93.4% | 89.5% | 33.9% | 37.2% | 
CCN1Cc2nc3sc(C)c(C)c3c(=O)n2C=C1C | 91.9% | 59.8% | 57.1% | 34.4% | 87.5% | 65.3% | 61.6% |  | -3.45% (active) | 108
CCCCOc1ccc(/C=N/Nc2cc(C)nc3ccc(Br)cc23)cc1 | 106% | 69.9% | -78.4% (active) | -71.1% (active) | 76.2% | 19.9% | 71.3% | 2.46% (active) |  | 
COc1ccc(C(=O)CSc2nc(-c3cc(OC)ccc3OC)cc(-c3ccc(Cl)cc3)c2C#N)cc1 | 70.8% | 79.7% | 42.6% | 45.9% | 61.9% | 31% | 64.9% | 98.2% | 94.3% | 
CCCCCN1C=C/C(=C\C(=O)N(C)c2ccc(Oc3ccccc3)cc2)c2ccccc21 | 98% | 56.6% | 87.5% | 85.3% | 92.1% | 102% | 93.1% | 75.4% |  | 
Cn1c(N2NC(=O)C(N=Nc3ccc(S(N)(=O)=O)cc3)C2=O)nc(-c2ccco2)c(C#N)c1=O (configuration not stated) | 117% | 107% | 92.6% | 63.2% | 131% | 81.6% | 69.8% |  | 4.74% (active) | 122
CCCCCN1C=C/C(=C\C(=O)N(C)c2ccc(OC(F)(F)F)cc2)c2ccccc21 | 101% | 87.2% | 96% | 77.4% | 105% | 108% | 89.4% | 104% |  | 
N=C1C(c2nc3ccccc3s2)=C(O)CN1c1cc(Cl)cc(Cl)c1 | 105% | 82.4% | 86.2% | 60.2% | 115% | 73.4% | 78% |  | 29.4% | 98.5
CC(C)(C)c1ccc(NS(=O)(=O)c2ccc3nc(NC(=O)c4cnccn4)[nH]c3c2)cc1 | 45.3% | 58.6% | 44.3% | 36.1% | 57.4% | 39.6% | 21.7% | 7.84% (active) |  | 
Cc1cc2nc3c4cc([N+](=O)[O-])ccc4n(CCN(C)C)c3nc2cc1C | -56.5% (active) | -3.49% (active) | 1.16% (active) | -41.9% (active) | -5.99% (active) | -13% (active) | -15.7% (active) | 3.84% (active) | 1.36% (active) | 
COc1cc2c(=O)n(CCCN(C)C)c3c4cc5c(cc4ccc3c2cc1OC)OCO5 | 89% | 85% | 50.4% | 41.9% | 84.5% | 36.8% | 62% | 13.8% | -9.29% (active) | 
CCc1c(Cl)nc(N)nc1Nc1ccc(C)c(C)c1 | 99.3% | 89.2% | 99.9% | 90.8% | 103% | 99.7% | 86.5% | 100% | 94.4% | 
CCCCCCNC(=O)Oc1ccc(/C(=C(\C)c2ccccc2)c2ccc(OCCCN(C)C)cc2)cc1 | 92.3% | 91.1% | 80.7% | 57.8% | 91.2% | 97.9% | 94.8% | 77.6% | 62.6% | 
O=C1Nc2cc(-c3ccc(NC(=O)C4CC4)cc3)ccc2/C1=C/c1ccc[nH]1 | 109% | 47.6% | 97.8% | 80.2% | 115% | 106% | 102% | 98.7% | 94.7% | 
CCOC(=O)Oc1c(OC)cc(C(=O)c2ccc(OC)c(OC(=O)CCl)c2OC)cc1OC | 8.91% (active) | 70% | 42.4% | 46.6% | 39.1% | 36% | 30.3% | 15.9% | 29.6% | 
CC1(C)CC[C@]23CC[C@]4(C)[C@H](CC[C@@H]5[C@@]6(C)CCCNC(C)(C)[C@@H]6CC[C@]54C)[C@H]2[C@H]1OC3 | 10.5% | 23.2% | 17.7% | 2.86% (active) | 0.422% (active) | -88.3% (active) | -92% (active) | -6.07% (active) | -32.7% (active) | 
Cc1ccc(-n2cc(-c3ccccc3)c3c2N=NN2CCN=C32)cc1 | 103% | 87.5% | 96% | 74.5% | 141% | 105% | 68.7% | 101% | 97.3% | 
CNCCn1c(=O)c2cc(OC)c(OC)cc2c2ccc3cc4c(cc3c21)OCO4 | -76.1% (active) | -6.68% (active) | 2.31% (active) | -66.4% (active) | -68.9% (active) | -76% (active) | -84.9% (active) | -1.64% (active) | -10.3% (active) | 
CCCCC[n+]1ccc(SCC(=O)N(C)c2ccc(Oc3ccccc3)cc2)c2ccccc21 | 106% | 114% | 95.5% | 86.9% | 99.6% | 107% | 93.5% | 85% | 82% | 
COc1cccc(C(=O)NNc2nc(Cl)nc(N3CCN(C(c4ccccc4)c4ccccc4)CC3)n2)c1 | 79.1% | 89.6% | 70.9% | 93.4% | 97.8% | 54.6% | 68.7% | -5.32% (active) | 4.48% (active) | 
Cc1nc(N)nc(N[C@@H](C)c2nc3cccc(NCc4ccc(C(=O)NO)cc4)c3c(=O)n2-c2ccccc2)n1 | 74.7% | 76.8% | 84.5% | 68.4% | 80.3% | 101% | 77.5% | 23.2% | 32.9% | 
COc1ccc(C(=O)c2cc(C)c(OC)c(C)c2)c(OC)c1N(C(=O)CCl)C(=O)CCl | 27.8% | 51.7% | 31.3% | 39.3% | 52.5% | 18.2% | 42% | 8.61% (active) | 13.2% | 
CCN(CC)CCn1c(=O)c2cc(OC)c(OC)cc2c2ccc3cc4c(cc3c21)OCO4 | 93.2% | 83.9% | 32.9% | 22.8% | 67.6% | 10.2% | 17.3% | 2.85% (active) | -9.32% (active) | 
c1ccc(-c2cn3c(ccc4ccccc43)n2)cc1 | 40.3% | 73.2% | 60.8% | 48.9% | 89.5% | 79.5% | 38.6% | 65.1% | 57.8% | 
COc1ccc(/C=C2\Oc3cc(OCCCN4CCCCC4)ccc3C2=O)cc1OC | 108% | 91.5% | 93.5% | 67.9% | 89.1% | 93.2% | 92.8% | 28.9% | 83.3% | 
Nc1n[nH]c2cccc(C#Cc3cccc(C(=O)Nc4cccc(C(F)(F)F)c4)c3)c12 | 33.8% | 89.7% | 67.3% | 37.2% | 97.5% | 54.7% | 68.4% | 32.1% | 39.2% | 
CC(=O)O[C@H]1Cc2c([nH]c3ccccc23)[C@@H](c2ccc(Cl)cc2)N1C(=O)CCNC(C)(C)C | 79.4% | 67.2% | 58.4% | 23.7% | 94.5% | 64.5% | 63.6% | 41% | 28.6% | 
O=C(O)c1ccc(-c2nn(-c3ccc(C(F)(F)F)cc3)cc2CNc2ccc(Oc3ccccc3)cc2)cc1 | 90% | 66.9% | 78.2% | 60.1% | 98.3% | 65.9% | 91.8% | 76.7% | 67.6% | 
O=Cc1cc2ccccc2nc1Oc1ccc(C(F)(F)F)cc1 | 101% | 82.4% | 70.5% | 35.1% | 98% | 87.7% | 63.4% | 6.98% (active) | 60.5% | 
